Screen size: about 310,000 compounds; about 14,000 (4.5%) showed an effect of 50% or more. The effect is printed as a negative number. Only a selection was taken, and strong results are over-represented in it overall.
target: human ether-à-go-go-related gene (hERG) potassium channel (human, UniProt Q12809); test: primary screen, population patch clamp on CHO cells stably expressing hERG; higher = less effect of the substance
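Note: peak tail current of the secondary pulse compared with the same well before compound.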

Sequence of human ether-à-go-go-related gene (hERG) potassium channel (Q12809 whole entry, looked up): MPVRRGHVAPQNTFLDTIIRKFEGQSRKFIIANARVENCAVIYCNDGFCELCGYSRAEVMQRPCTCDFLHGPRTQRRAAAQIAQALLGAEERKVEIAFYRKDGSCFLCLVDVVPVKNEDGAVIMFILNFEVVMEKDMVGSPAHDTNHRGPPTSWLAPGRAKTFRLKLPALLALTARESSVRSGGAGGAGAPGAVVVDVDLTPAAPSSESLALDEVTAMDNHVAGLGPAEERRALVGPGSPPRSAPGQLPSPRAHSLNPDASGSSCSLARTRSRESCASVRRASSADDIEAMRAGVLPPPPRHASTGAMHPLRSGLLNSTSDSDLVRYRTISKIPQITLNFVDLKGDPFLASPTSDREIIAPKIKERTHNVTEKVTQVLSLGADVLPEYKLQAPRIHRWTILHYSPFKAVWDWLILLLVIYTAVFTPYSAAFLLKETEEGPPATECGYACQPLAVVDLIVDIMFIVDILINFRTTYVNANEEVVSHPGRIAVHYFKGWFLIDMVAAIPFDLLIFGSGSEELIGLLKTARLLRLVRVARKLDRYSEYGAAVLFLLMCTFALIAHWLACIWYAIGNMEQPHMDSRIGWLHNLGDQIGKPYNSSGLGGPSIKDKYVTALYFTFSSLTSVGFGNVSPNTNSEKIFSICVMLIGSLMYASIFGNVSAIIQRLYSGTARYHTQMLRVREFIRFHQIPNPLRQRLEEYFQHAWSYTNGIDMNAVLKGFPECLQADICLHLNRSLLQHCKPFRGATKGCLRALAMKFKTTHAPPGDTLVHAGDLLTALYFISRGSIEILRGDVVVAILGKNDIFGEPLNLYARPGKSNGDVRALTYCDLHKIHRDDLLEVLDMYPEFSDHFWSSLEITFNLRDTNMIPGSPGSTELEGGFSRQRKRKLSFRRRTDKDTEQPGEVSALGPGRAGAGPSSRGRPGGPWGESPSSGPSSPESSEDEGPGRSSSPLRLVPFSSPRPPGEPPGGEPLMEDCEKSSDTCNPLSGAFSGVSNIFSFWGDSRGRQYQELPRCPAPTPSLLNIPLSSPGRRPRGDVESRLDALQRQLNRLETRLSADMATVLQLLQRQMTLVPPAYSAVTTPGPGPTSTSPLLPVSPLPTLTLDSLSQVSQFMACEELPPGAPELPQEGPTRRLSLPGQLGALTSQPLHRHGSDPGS

SMILES | hERG current change (%, negative = inhibition) at 10uM
Cc1noc(C)c1S(=O)(=O)N1CCC(C(=O)N2CCN(c3ccc(Cl)cc3)CC2)CC1 | -51.7%
O=C(OCCN1C(=O)c2ccccc2C1=O)C1CCN(S(=O)(=O)c2cccs2)CC1 | -31.9%
COc1cccc(CN2CCN(C(=O)CC(C)C)CC2)c1 | -13.1%
CCCCNC(=O)CCC(=O)Nc1ccc2nc(N3CCCCC3)cc(C)c2c1 | -18.5%
CC(C)Cn1c(N)c(C(=O)COC(=O)CCNS(=O)(=O)c2ccccc2)c(=O)n(C)c1=O | -48.4%
CCCN1Cc2cccc(C(=O)NC(CC(=O)OCC)c3ccc(C)cc3)c2C1=O (stereo not drawn) | -81.7%
COc1cc([N+](=O)[O-])ccc1NC(=O)CN(C)C | -15.9%
COc1ccc(N2CCN(C(=O)CSc3nc4ccccc4c(=O)[nH]3)CC2)cc1 | -10.7%
CCOC(=O)c1nn(-c2ccc(F)cc2)c2c1CC/C2=C/c1ccccc1 | 8.7%
CC(=O)Nc1ccc(S(=O)(=O)N2CCCC2C(=O)Nc2ccc(F)cc2)cc1 (stereo not drawn) | 11.2%
COc1ccccc1/C=C(\C#N)C(=O)c1cccn1C | 5.95%
COc1ccc(OCC(=O)N2CCN(C(=O)c3cccc(F)c3)CC2)cc1 | -7.41%
CC(C)(C)n1nc2c(c1NC(=O)c1ccc(F)c(F)c1)CS(=O)(=O)C2 | 3.79%
Cc1nc(C)c(C(=O)Nc2cccc(C)c2C)o1 | -0.939%
CC(Sc1nnc(-c2ccncc2)n1C)C(=O)NCC1CCCO1 (stereo not drawn) | 4.42%
Cc1ccccc1NS(=O)(=O)c1ccc2[nH]cc(C(=O)NCCCN3CCOCC3)c(=O)c2c1 | 14.5%
Cc1ccc(NC(=O)CSc2nnc(C(F)(F)F)n2C)cc1[N+](=O)[O-] | -73.6%
COc1ccc(C(=O)C2CCCN(C3CSCCSC3)C2)c(C)c1 (stereo not drawn) | -13%
CC(=O)C1=C(C)NC(SCC(N)=O)=C(C#N)C1C (stereo not drawn) | 8.65%
CC1CC(C)CN(C(=O)c2nn(C)c3c2CS(=O)(=O)c2ccccc2-3)C1 (stereo not drawn) | -12.7%
COc1cc(OC)cc(-c2cc3nc(C)c(CCC(=O)NCc4ccccc4)c(C)n3n2)c1 | -33.8%
CCCC(=O)Nc1cc(C(=O)O)ccc1S(=O)(=O)c1ccc(C)cc1 | 11.6%
CC1C(=O)CCN(C(C)C)C1C.Cl (stereo not drawn) | 8.54%
CCC12CN(C(=O)c3ccc(C)cc3)CC(CC)(CN(C(=O)c3ccc(C)cc3)C1)C2=O | -33.3%

SMILES | hERG current change (%, negative = inhibition) at 10uM
Cc1noc(C)c1S(=O)(=O)N1CCC(C(=O)O)CC1 | -3.88%
COCCCNC(=O)c1cc(-c2cccnc2)nc2ccc(S(=O)(=O)N3CCCCCC3)cc12 | 30.6%
O=S(=O)(c1ccccc1)N1CCN=C1SCc1cccnc1 | -12.1%
Fc1cccc(F)c1/C=N/NC(=S)Nc1cccnc1 | -14.3%
O=C(Nc1ccccc1Cl)OC1CCCCC1 | 22.7%
COc1ccccc1N1CCN(CCCCNC(=O)c2ccc3ccccc3c2)CC1.Cl | -79.6%
CN(Cc1ccccc1)C(=O)c1[nH]cnc1C(=O)NCC(=O)OC(C)(C)C | 10.4%
COc1ccc(CN2CCC(n3nccc3NC(=O)c3ccc4c(c3)OCO4)CC2)cc1C | -80.6%
Cc1cc(Cl)ccc1C(=O)C1CCCN(C(=O)CCN2CCCO2)C1 (stereo not drawn) | -1.54%
CN(C)CCCNc1nc(-c2ccccc2)nc2ccccc12.Cl | -13.5%
Cc1ccc(NC(=O)C(=O)NCCN2CCN(C(=S)Nc3ccccc3)CC2)cc1 | -19.1%
Cc1ccc(/C=N/NC(=O)CN2CCN(Cc3ccccc3)CC2)o1 | -11.7%
COc1ccc(S(=O)(=O)N2CCC(C(=O)NCC3CCCO3)CC2)cc1C (stereo not drawn) | 9.95%
Cc1ccc(NC2=C(Cl)C(=O)OC2OC(=O)c2ccc(C)cc2)cc1 (stereo not drawn) | -51.7%
O=C1C2CCCN2C(c2ccccc2F)N1c1cccc(Cl)c1 (stereo not drawn) | 3.69%
Cc1cc(Cl)ccc1OCCCC(=O)NCc1ccncc1 | -44.4%
COc1ccc(CN(C)C(=O)c2cccc(C(=O)N(C)Cc3ccc(OC)cc3)c2)cc1 | -65.6%
O=C(NCCCC1CCCC1)C1CCC(=O)N(Cc2ccccc2F)C1 (stereo not drawn) | -9.03%
O=C(CNC(=O)c1ccco1)OCc1c(F)cccc1Cl | -5.42%
Cc1cc(C)cc(NC(=O)CN2CCN(C(=O)C3CCCO3)CC2)c1 (stereo not drawn) | 7.51%
COc1ccc(Br)cc1CN1CCN(C(=O)c2cccc(F)c2)CC1.O=C(O)C(=O)O | -39.2%
N#Cc1cccc(C(=O)OCC(=O)N2CCCc3ccccc32)c1 | -1.94%
COc1ccc(N2CCN(Cc3nc4c(c(=O)n(C)c(=O)n4C)n3Cc3cccc(C)c3)CC2)cc1 | -52.3%
CCOCC(=O)Nc1ccc(S(=O)(=O)NCCc2ccccc2)cc1 | -22.9%

Reference: article PMC4336329 (PLoS ONE, 2015)
